# Reference: ChEMBL document CHEMBL3988442, “University of Dundee, Small-Polar-MMV Screening Library” (2021)
# Out of some 48,000 compounds screened, about 13,000 (27%) showed an effect of 50% or more. The list shows a part of the results.
# Tested on: Wolbachia pipientis
# Test: Anti-Wolbachia Cell-Based Screen
# Type: functional
# Parameters: scale not given: in the data most compounds retested in dose-response had high values
# Details: 5 µM
row,SMILES,Percent Effect
1,CCC(NC1CCCC1)c1ccc(S(C)(=O)=O)cc1 (centres undefined),102.8%
2,CN(C)C(=O)[C@H]1C[C@@H]2CCN(C3CCOCC3)C[C@H]2O1,-14.13%
3,COc1cccc(CN2CCC(c3cc(O)nc(C)n3)C2)c1.O=C(O)CC(O)(CC(=O)O)C(=O)O (centres undefined),-8.452%
4,COCCn1ccnc1C1CCCN(C(=O)c2cc(F)cc(F)c2)C1 (centres undefined),83.8%
5,COC(=O)CN(C(=O)c1ccco1)c1cccc(F)c1,6.947%
6,c1cnn(Cc2ccc(CN3CCC4(CCCNC4)C3)cc2)c1 (centres undefined),7.706%
7,O=C1CN(Cc2nnc(-c3ccccc3Br)o2)CCN1,-2.201%
8,O=C(c1ccccn1)N1C[C@@H]2CC[C@H](C1)N(C(=O)CCC1CCCC1)C2,-23.02%
9,Cc1nnc(SCCC(=O)N(C)Cc2ccc(Cl)s2)[nH]1,6.778%
10,N#Cc1cccc(NC2CC(=O)N(C3Cc4ccccc4C3)C2)n1 (centres undefined),5.834%
11,CN1CCN(C2CCN(Cc3nnc(C(C)(C)C)o3)CC2)C1=O,116.2%
12,O=C(NCCc1cccc(F)c1)NCC(O)c1cccc(F)c1 (centres undefined),4.017%
13,COc1ccc(Cl)cc1C(=O)N1C[C@H](C(C)C)[C@@H](N)C1,105.5%
14,O=C(Cc1cccs1)N1CCCC(CNS(=O)(=O)Cc2ccccc2)C1 (centres undefined),-8.788%
15,C[C@@H]1CN(CC(C)(C)N2CCCCC2)CC[C@@]1(O)C1CC1,22.77%
16,CC(C)c1cc2c(s1)NC(c1ccccc1)NC2=O (centres undefined),97.8%
17,CC(=O)N(Cc1noc(C)n1)C1CCN(Cc2cnc(C)s2)C1 (centres undefined),83.55%
18,CC(C)(C)N1CC(C(=O)N2CCN(CCc3ccccc3)CC2)CC1=O (centres undefined),4.322%
19,Fc1cccc(-n2cccn2)c1NCc1nnc(C2CC2)o1,-10.01%
20,O=C1C(Sc2nc(=O)ccn2C2CC2)CCN1c1ccccc1F (centres undefined),-10.52%
21,CCSCC(C)NCc1ccccc1-n1ccnc1 (centres undefined),26.03%
22,NCC1CN(c2nc(-c3ccccc3)nc3c2CCNCC3)CCO1 (centres undefined),2.56%
23,Cc1nc(CC2CCCN(Cc3nc(N)c4ccccc4n3)C2)no1 (centres undefined),-1.933%
24,CCC(C)(NCC(=O)NC(=O)NC)c1nccs1 (centres undefined),3.438%
25,Cc1ccc(CC(=O)N2CC[C@@H]3NC(=O)CC[C@@H]32)cc1,-5.727%
26,CCc1ccccc1C(=O)NS(=O)(=O)CCCC#N,-10.54%

row,SMILES,Percent Effect
1,CCn1cc(S(=O)(=O)N2CCCC3(CC=CNC3=O)C2)cn1 (centres undefined),97.1%
2,Cc1nc(NC(=O)CCOCC(F)(F)F)ccc1Br,7.301%
3,CCCn1cc(NC(=O)Nc2ccc(F)c(C(=O)NC)c2)cn1,109.9%
4,COCC(=O)N1CCC2(CC1)CC(OC)c1ccc(F)cc12 (centres undefined),-1.265%
5,CCCc1cc(CN(C)C2CC(C)(C)NC(C)(C)C2)n[nH]1,-6.342%
6,Cc1cccnc1CN1CCCCC1c1ccn2ccnc2n1 (centres undefined),107.3%
7,O=C(NCc1ccccc1F)Nc1ccn(CCN2CCOCC2)n1,-47.91%
8,CC[C@H](Nc1nc(C(C)C)nc2c1cnn2C)c1ccccc1,-13.66%
9,CCc1ncc(CN2C[C@@H]3C[C@@H](O)CN3C[C@@H]2Cc2ccccc2)cn1,90.44%
10,CN1CCN([C@@H]2CCN(Cc3ccc4cc(F)ccc4n3)C[C@H]2O)CC1,-21.32%
11,Cc1nn(C)c(N(C)C)c1CNCc1ccccc1CN(C)C,13.98%
12,COC[C@]12COC[C@H]1CN(C(=O)C1CC(F)(F)C1)C2,-2.486%
13,O=C(O)C(F)(F)F.O=S(=O)(C1CC1)N1CCc2ncnc(-c3ccncc3)c2CC1,-12.42%
14,CCN(C)c1ccc(CNC(=O)CCn2cc(C)cn2)cc1F,-2.464%
15,O=C(NCc1ccccc1)c1nc2c(o1)CN(C(=O)c1cccnc1)C2.O=C(O)C(F)(F)F,-11.3%
16,CCCC(=O)Nc1sc(C(=O)OCC)c(C)c1C#N,10.62%
17,Cc1cnn(CC2CCCCN2Cc2nc(N)c3ccccc3n2)c1 (centres undefined),-1.986%
18,CCC(CC)NC(=O)c1cccnc1N1CCCC1c1ccccn1 (centres undefined),119.8%
19,COc1c(NS(=O)(=O)c2ccc(C)c(C)c2)c(C)nn1C,-13.12%
20,CC1(C)CNC(=O)c2nc(CCCN3CCCC3)[nH]c2C1,-5.112%
21,Cn1ncc(NC(=O)c2noc3c2CCCC3)c1C(N)=O,112.2%
22,CCn1cc(N2Cc3nc(N)ncc3C2=O)cn1,3.471%
23,CC(NC(=O)NCc1cscn1)c1ccc(N2CCOCC2)cc1 (centres undefined),-18.24%
24,CNC(=O)[C@@H]1C[C@@H](NC(=O)c2cn(C)nc2C)CN1Cc1sccc1C,22.01%
25,CSc1ccc(CN(C(=O)c2cc(=O)[nH]c(=O)[nH]2)C2CC2)cc1,1.499%
26,O=C(CN1CCOC1=O)N(Cc1ccccc1)Cc1nccs1,101.3%

row,SMILES,Percent Effect
1,CC(C)CNC(=O)CC1OCCc2ccsc21 (centres undefined),-17.3%
2,CC(C)NC(=O)[C@H]1C[C@@H]2[C@@H](C1)OCCN2Cc1cnn(C)c1.O=C(O)C(F)(F)F,-20.9%
3,COCCN1C[C@@H]2CN(Cc3ccc(C)s3)CCC[C@]2(C(=O)O)C1.O=C(O)C(F)(F)F.O=C(O)C(F)(F)F,111.2%
4,COCc1nc(C(=O)NS(=O)(=O)c2ccc(C)s2)cs1,-3.012%
5,Cc1ccc2oc(=O)n(CCC(=O)N3CCC4(CN(C)C(=O)O4)C3)c2c1 (centres undefined),2.838%
6,Cc1ncc(CNCC(=O)NCC(F)(F)F)n1-c1ccccc1,-11.81%
7,O=C(O)Cn1ccc(=O)c2ccc(Cl)cc21,126.4%
8,CCS(=O)(=O)N1Cc2ccnn2CC(c2nc(C)no2)C1 (centres undefined),-5.084%
9,CC(C)Nc1ncccc1C(=O)NCc1ncc[nH]1,7.716%
10,Cc1nc(NC(=O)COCC2CC2)ccc1Br,-7.033%
11,CN(Cc1ccccc1)CC1CC2(CO1)CN(Cc1nccs1)C2 (centres undefined),11.68%
12,CC(=O)N1CCCC2(CCN(c3nncs3)C2)C1 (centres undefined),-12.49%
13,CCc1ccc(CN(C)c2ccc(-c3nc(COC)no3)cn2)nc1,-21.07%
14,COc1cccc(COCC(=O)N2CCCC(N3CCCC3)CC2)c1 (centres undefined),-3.543%
15,CCCc1n[nH]c(C2CN(C(=O)c3ccnc(C4CC4)n3)CCO2)n1 (centres undefined),146%
16,CNCC(=O)N1CCC(c2cccc(Oc3ccccc3)n2)CC1,178.2%
17,CCc1ccc(NS(=O)(=O)CC2=NC(=O)n3cccc3C2=O)cc1,11.57%
18,COc1ccc(CNCC2CCN(c3ccccc3OC)C2)cc1O (centres undefined),114.3%
19,CC(NC(=O)Nc1cccnc1N1CCOCC1)c1ccncc1 (centres undefined),-4.832%
20,CN1C(=O)CCCC12CCCN(C(=O)c1ccoc1)C2 (centres undefined),102.5%
21,CC(C)N1CCC(N2CCCC(C(=O)NCC3(O)CCCCC3)C2)CC1 (centres undefined),0.6612%
22,Cc1csc(C(=O)NCCn2nc(-n3cncn3)ccc2=O)c1,104.4%
23,C=C(C)COc1cccc(C(=O)N2CCC3(CCOCC3)CC2)c1,0.8095%
24,CSCCc1c(-c2ccccc2)ncn1CC(C)(C)N1CCCC1,-6.465%
25,Cc1ccc(-c2ccnc(N[C@H]3COC[C@@H]3N3CCCCC3)n2)c(C)n1,10.8%
26,O=C(c1ccccc1O)N1CCn2c(nnc2C(F)(F)F)C1,-8.527%

row,SMILES,Percent Effect
1,CC(C)(C)CC(=O)NCC(=O)NCC(O)c1ccc2ccccc2c1 (centres undefined),2.35%
2,CC(NCc1ccco1)c1nnc2n1CCCC2 (centres undefined),-19.1%
3,COc1cccc(CNC(CN2CCN(C)CC2)c2ccccc2)c1 (centres undefined),-4.654%
4,CC(C)c1cc(C(F)(F)F)n2nc(CCC(=O)O)nc2n1,-4.305%
5,CN(C)CCN1C[C@@H]2CN(C(=O)c3ccsc3)C[C@@H]2C1=O.O=C(O)C(F)(F)F,-6.945%
6,COc1ccccc1OC1(C(=O)O)CCN(c2cnccn2)CC1,-132.5%
7,O=c1n(CCNCc2ccc3ccccc3c2)nc2ccccn12,96.37%
8,CC(C(=O)N1CCCC1)n1nc(-c2cccs2)cc(N)c1=O (centres undefined),96.9%
9,Cc1ccc(C)c(CC(=O)NC2CCC(N3C(=O)CCC3=O)CC2)c1 (centres undefined),6.752%
10,CCN(Cc1ccoc1)C(=O)Nc1ccccc1CN1CCOCC1,2.801%
11,CN(C)C(=O)NCc1cc2n(n1)CCCN(CC1CCCNC1)C2 (centres undefined),-1.604%
12,CCNC(=O)NC1CCN(c2ccc(S(=O)(=O)CC)cc2)CC1,-0.338%
13,CSCc1ccc(CNC2CCCN(c3ccc(C)nn3)C2)o1 (centres undefined),95.39%
14,COCC(=O)NCc1cc(=O)n2c(n1)CN(Cc1cccs1)CCC2,97.08%
15,OC1(CN2CCCCC2)CCN(c2nccc(C(F)(F)F)n2)C1 (centres undefined),108.3%
16,COc1ccc(NC(=O)CCC2CCCN(Cc3ncon3)C2)c(C)c1 (centres undefined),0.05921%
17,CNCC(=O)N1CCCC1c1cncc(Oc2ccc(F)cc2)n1.Cl (centres undefined),105.9%
18,Cc1cnn(CC2CCCN2C(=O)c2cccc(S(C)(=O)=O)c2)c1 (centres undefined),115.2%
19,OC1(CNCc2noc(Cc3ccccc3)n2)CNCCOC1 (centres undefined),7.869%
20,Cc1nn(C)c(N(C)C)c1CNCc1cccc(OCCN(C)C)c1,-12.69%
21,c1ccc(CN2CCN(Cc3cscn3)CC2)cc1,8.549%
22,Cc1ccc(C(O)CN2CCN(Cc3nccn3C)CC2)cc1C (centres undefined),121.6%
23,CC1CN(C)CCN1C(=O)c1cccn1Cc1cccnc1 (centres undefined),1.342%
24,CCS(=O)(=O)N1CCC2(CC1)CC[C@@]1(C(=O)NC)CN(C(C)=O)C[C@@H]21,0.6663%
25,CCOC(=O)c1sc(NC(=O)CN(C)S(C)(=O)=O)c(C#N)c1C,0.9217%
26,Cn1cc(C2CCCN2C(=O)CS(=O)(=O)C2CCCC2)cn1 (centres undefined),4.822%
